A short description of assay [1]: qHTS assay for small molecule agonists of retinoid X receptor alpha signaling (AID 588544).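 As to activation: 0% = DMSO basal wells and 100% = reference agonist.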 As to conditions: HEK293T RXRa-UAS-bla, beta-lactamase reporter, 18 h; 530 nm emission. For orientation: Quantitative high-throughput screening tests each substance at several concentrations.
Assay [2] deals with Retinoic acid receptor RXR-alpha (Homo sapiens) (UniProt P19793). The description is as above. The note with it: HEK293T RXRa-UAS-bla, beta-lactamase reporter, 18 h; series mostly up to 76.7 µM.
Retinoic acid receptor RXR-alpha (Homo sapiens), sequence (P19793 whole entry, looked up): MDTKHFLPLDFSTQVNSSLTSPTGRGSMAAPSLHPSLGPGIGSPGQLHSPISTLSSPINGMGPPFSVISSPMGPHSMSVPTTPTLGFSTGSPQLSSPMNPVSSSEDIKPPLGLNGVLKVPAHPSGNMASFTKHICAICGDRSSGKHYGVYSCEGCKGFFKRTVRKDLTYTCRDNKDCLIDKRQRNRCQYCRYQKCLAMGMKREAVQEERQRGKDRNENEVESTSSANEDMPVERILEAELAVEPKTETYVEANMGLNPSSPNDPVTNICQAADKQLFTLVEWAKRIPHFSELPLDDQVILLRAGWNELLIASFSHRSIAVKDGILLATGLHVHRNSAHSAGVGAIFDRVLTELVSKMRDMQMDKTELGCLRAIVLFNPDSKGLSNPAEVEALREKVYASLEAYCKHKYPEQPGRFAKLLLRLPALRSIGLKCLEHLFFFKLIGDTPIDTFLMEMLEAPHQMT
The target of assay [3] is Thyroid hormone receptor beta (Homo sapiens) (UniProt P10828). In words: qHTS assay for small molecule agonists of thyroid hormone receptor beta signaling (AID 588545).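 Also: 0% = DMSO only and 100% = 10 nM T3.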 The note with it: TR-UAS-bla GripTite HEK 293, beta-lactamase ratio, agonist mode, 18 h, percent of T3 response, DMSO as zero; series mostly up to 76.7 µM. A digest of the protocol: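 Efficacy and EC50 values derive from Hill fits of qHTS titration data, normalized to 10 nM T3 and DMSO-only wells. HEK 293 reporter cells were stimulated for 18 hrs at 37 C, with beta-lactamase activity measured by CCF4 fluorescence.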
Thyroid hormone receptor beta (Homo sapiens), sequence (P10828 whole entry, looked up): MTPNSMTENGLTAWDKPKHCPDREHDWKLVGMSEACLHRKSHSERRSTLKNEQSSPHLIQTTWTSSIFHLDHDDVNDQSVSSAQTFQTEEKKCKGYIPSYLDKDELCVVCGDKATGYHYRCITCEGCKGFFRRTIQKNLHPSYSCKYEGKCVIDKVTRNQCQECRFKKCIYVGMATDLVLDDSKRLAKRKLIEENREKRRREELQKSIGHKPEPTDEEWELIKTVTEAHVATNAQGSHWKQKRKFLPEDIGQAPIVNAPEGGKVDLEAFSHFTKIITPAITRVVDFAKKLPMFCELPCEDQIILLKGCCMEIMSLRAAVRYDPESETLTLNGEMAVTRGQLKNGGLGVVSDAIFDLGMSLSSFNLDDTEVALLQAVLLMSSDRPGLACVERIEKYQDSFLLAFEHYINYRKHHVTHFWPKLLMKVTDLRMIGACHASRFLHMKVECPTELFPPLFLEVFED

The nature of assay [4]: qHTS assay for small molecule antagonists of retinoid X receptor alpha signaling (AID 588546; active = well fitted inhibition curve with a large enough effect in the signal ratio, with a control signal flat, not every such curve was filed as active; the % refers to the signal ratio;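 also: cells stimulated with 9-cis-retinoic acid as agonist; % is scaled to controls: 0 for no effect and ±100 for the full control effect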). The note with it: HEK293T RXRa-UAS-bla, beta-lactamase ratio, antagonist mode; measured here: W530 green channel, cytotoxicity proxy. The gist of the method:
(§1)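 Beta-lactamase reporter inhibition, read as CCF4 fluorescence ratio (ex 405, em 460/530 nm) after 2 h at RT. HEK293T UAS-bla cells, 2500/well, were stimulated with 9-cis-RA at 500 or 100 nM final alongside test compound for 18 h at 37 C.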

Assay [5] has as its target Retinoic acid receptor RXR-alpha (Homo sapiens) (UniProt P19793). Described as above. The note with it: HEK293T RXRa-UAS-bla, beta-lactamase ratio, antagonist mode. A digest of the protocol:
as §1

The nature of assay [6]: qHTS assay for small molecule agonists of the antioxidant response element (ARE) signaling pathway (AID 651741; active = well fitted activation curve with a large enough effect in the signal ratio; the % refers to the signal ratio; also: % of control where 0% means no effect). The note with it: HepG2 ARE-bla reporter, beta-lactamase FRET ratio, 16 h; series mostly up to 96 µM. A digest of the protocol:
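Agonist activity is measured as ARE-driven beta-lactamase expression in a stable HepG2 reporter line, using 16 h compound treatment at 37 C and a FRET substrate fluorescence readout after 2 h.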

The nature of assay [7]: qHTS assay for small molecule activators of the p53 signaling pathway (AID 651743; active = well fitted activation curve with a large enough effect in the signal ratio, not every such curve was filed as active; the % refers to the signal ratio; also: % of control where 0% means no effect). The note with it: HCT-116 p53RE-bla, beta-lactamase FRET ratio, 16 h; stronger effect = higher value. The gist of the method:
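A beta-lactamase reporter under p53 response element control, stably carried by HCT-116 cells, reported pathway activation. Test compounds were applied for 16 hours at 37 C, and fluorescence was measured 2 hours after adding the B/G FRET substrate.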

A short description of assay [8]: qHTS assay for small molecule activators of the nuclear factor-kappa B (NF-kB) signaling pathway (AID 651749; active = well fitted activation curve with a large enough effect in the signal ratio; the % refers to the signal ratio; also: % of control where 0% means no effect). As to conditions: NF-kB-bla ME-180 cells, beta-lactamase FRET ratio, 16 h; stronger effect = higher value. The gist of the method: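 FRET-based beta-lactamase detection in ME-180 cells reports NF-kB response-element-driven transcription following overnight (16 hr) compound treatment.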

Assay [9] in a line: qHTS assay for small molecule disruptors of the mitochondrial membrane potential - 1 hr assay (AID 651754). Also: % is scaled to controls: 0 for no effect and ±100 for the full control effect; nearly all actives have a fitted effect of over 35% in size. The note with it: series mostly up to 92.2 µM. A digest of the protocol: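 Read-out: dye fluorescence at 490 nm ex/535 nm em (monomers) and 540 nm ex/590 nm em (aggregates) in HepG2 cells. Compound exposure 1 hr at 37C, followed by 30 min dye loading.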
A short description of assay [10]: qHTS assay for small molecule disruptors of the mitochondrial membrane potential - 5 hr assay (AID 651755). Also: % is scaled to controls: 0 for no effect and ±100 for the full control effect; nearly all actives have a fitted effect of over 40% in size. As to conditions: JC-1-type ratio dye; series mostly up to 92.2 µM. A digest of the protocol: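 Membrane-potential dye readout: red aggregate (540 ex/590 em) versus green monomer (490 ex/535 em) fluorescence after 30 min dye loading, following 5 hr compound exposure at 37C of overnight-plated HepG2 cells.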

Assay [11] addresses Tumor necrosis factor (Homo sapiens) (UniProt P01375). In words: qHTS assay to identify small molecules that stimulate Tumor Necrosis Factor-alpha (TNF-alpha) secretion (AID 651757; active = well fitted curve in the direction sought with a large enough effect in the signal ratio; the % refers to the signal ratio; also: 0% is about no effect). As to conditions: Human cells, HTRF 665/615 ratio; series mostly up to 92.2 µM. A digest of the protocol:
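THP-1 cells, 3000/well; compound 17 hrs, 37 C; add cryptate/XL665 anti-TNF-alpha antibody pair; 3 hr RT; TR-FRET (HTRF) read of secreted TNF-alpha. Quantitative HTS format.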

The nature of assay [12]: qHTS assay for environmental chemicals that activate the Aryl hydrocarbon Receptor (AhR) signaling pathway (AID 651777; active = well fitted curve in the direction sought with a large enough effect; an effect the other way counts as inactive or inconclusive; also: % of control where 0% means no effect; nearly all actives have a fitted effect of over 15% in size). As to conditions: 1A2-DRE human hepatoma cells, luciferase, 24 h; activation: stronger effect = higher value. A digest of the protocol: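 Luminescence read-out: One-Glo added for 30 min at RT after 24 hr compound treatment (37 C, 5% CO2) of human hepatoma cells expressing a DRE/CYP1A2 promoter–luciferase reporter; increased signal indicates AhR activation.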

In assay [13] the target is Peroxisome proliferator-activated receptor alpha (Homo sapiens) (UniProt Q07869). In words: qHTS assay for small molecule agonists of the peroxisome proliferator-activated receptor alpha (PPARalpha) signaling pathway (AID 651778; active = well fitted curve in the direction sought with a large enough effect; an effect the other way counts as inactive or inconclusive; also: % of control where 0% means no effect). The note with it: PathHunter PPARalpha complementation, chemiluminescence, 6 h; stronger effect = higher value. The gist of the method:
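Chemiluminescence from complemented enzyme reported PPARalpha activation in cells after 6 hr of compound treatment at 37 C. The detection reagent was incubated for 60 min at room temperature, and compounds were scored as agonists.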

The nature of assay [14]: qHTS assay for small molecule agonists of the antioxidant response element (ARE) signaling pathway measured by Nrf2-dependant transcriptional activity (AID 720636; active = well fitted curve in the direction sought with a large enough effect in the repeat runs; an effect the other way counts as inactive or inconclusive;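 also: HepG2 cells with an ARE-driven luciferase reporter; % of control where 0% means no effect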). The note with it: ARE-luc HepG2, Nrf2 luciferase reporter, 16 h; series mostly up to 92.4 µM. A digest of the protocol:
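HepG2 ARE-luc reporter line, 1% dialyzed FBS; 6 hr attachment at 37 C, compound pinned in, 16 hr at 37 C/5% CO2; ONE-Glo, 30 min RT, luminescence read.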

The nature of assay [15]: qHTS assay for small molecule antagonists of the retinoid-related orphan receptor gamma (ROR-gamma) signaling pathway - cell viability counter screen (AID 720652; active = well fitted curve in the direction sought with a large enough effect in the repeat runs; an effect the other way counts as inactive or inconclusive;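 also: CHO reporter cells with doxycycline-induced ROR-gamma expression; compound exposure lasted 16 hr before ATP read; % is scaled to controls: 0 for no effect and ±100 for the full control effect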). As to conditions: RORgamma reporter cell line viability counter screen; series mostly up to 92.2 µM. A digest of the protocol: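 CHO RORE-LUC/TET-ROR line, 1,000 cells/well, 37 C 5% CO2 5 hr; cpd or DMSO + doxycycline induction, 16 hr. CellTiter-Glo, 30 min RT, luminescence = ATP content.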

A short description of assay [16]: qHTS assay for small molecule agonists of the antioxidant response element (ARE) signaling pathway measured by Nrf2-dependant transcriptional activity - cell viability counter screen (AID 720653; active = well fitted curve in the direction sought with a large enough effect in the repeat runs; an effect the other way counts as inactive or inconclusive; also: % is scaled to controls: 0 for no effect and ±100 for the full control effect). The note with it: ARE-bla HepG2 viability, CellTiter-Glo ATP luminescence, 16 h; stronger effect = lower value. A digest of the protocol:
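Cytotoxicity counter screen: intracellular ATP quantified by CellTiter-Glo luminescence in the same ARE-bla HepG2 plates, after 16 h compound exposure and a 2 h beta-lactamase substrate step.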

Assay [17] concerns the target Thyroid hormone receptor beta (Homo sapiens) (UniProt P10828). In words: qHTS assay for small molecule antagonists of thyroid hormone receptor beta signaling (AID 588547; active = well fitted inhibition curve with a large enough effect in the signal ratio, with a control signal flat, not every such curve was filed as active; the % refers to the signal ratio;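 also: cells stimulated with 0.4 nM T3 agonist during compound exposure; % is scaled to controls: 0 for no effect and ±100 for the full control effect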). The note with it: TR-UAS-bla HEK293, beta-lactamase ratio, antagonist mode, 18 h. A digest of the protocol:
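Inhibition of T3-driven (0.4nM final) beta-lactamase reporter activity was measured over 0.59 nM to 92 uM compound after 18 h at 37 C. The cells were GripTite HEK293 TR-UAS-bla in charcoal/dextran-stripped serum, with CCF4 ratio read-out and IC50 from Hill fits.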

In assay [18] the target is Voltage-gated inwardly rectifying potassium channel KCNH2 (Homo sapiens) (UniProt Q12809). In words: qHTS Assay for Small Molecule Inhibitors of the Human hERG Channel Activity (AID 588834; active = well fitted curve in the direction sought with a large enough effect; an effect the other way counts as inactive or inconclusive;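 also: top concentration of the series differs between compounds; % is scaled to controls: 0 for no effect and ±100 for the full control effect; lower thallium flux fluorescence means stronger hERG block; nearly all actives have a fitted effect of over 50% in size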). The note with it: U2OS BacMam hERG, FluxOR thallium flux fluorescence; series mostly up to 92.2 µM. A digest of the protocol:
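Thallium serves as surrogate for K+ influx through BacMam-delivered hERG in U2OS cells. Compounds are added for about 10 minutes after dye loading; stimulation buffer then starts flux, monitored kinetically on FDSS.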

A short description of assay [19]: qHTS assay to identify small molecules that stimulate interleukin-8 (IL-8) secretion (AID 651758; active = well fitted activation curve with a large enough effect in the signal ratio; the % refers to the signal ratio; also: 0% is about no effect). The note with it: HTRF ratio (665/615); series mostly up to 92.2 µM. The gist of the method: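 Secreted IL-8 measured homogeneously by TR-FRET (two labelled anti-IL-8 antibodies, 1-3 h at room temperature) after a 16 h, 37 C compound treatment of THP-1 cells at 2000 cells/well.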

The target in assay [20] is Nuclear receptor ROR-gamma (Homo sapiens) (UniProt P51449). As to the kind of experiment: qHTS assay for small molecule antagonists of the retinoid-related orphan receptor gamma (ROR-gamma) signaling pathway (AID 651802; active = well fitted curve in the direction sought with a large enough effect; an effect the other way counts as inactive or inconclusive;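 also: CHO cells with doxycycline-induced ROR-gamma expression; luciferase reporter luminescence driven by ROR response element; % is scaled to controls: 0 for no effect and ±100 for the full control effect; nearly all actives have a fitted effect of over 60% in size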). The note with it: ROR-gamma antagonist cell reporter assay; series mostly up to 92.2 µM. The gist of the method: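 Luciferase read-out: ONE-Glo luminescence after 30 min at room temperature, following 16hr doxycycline induction at 37C, 5% CO2 of CHO cells with TET-inducible ROR and RORE-LUC reporter; decreased luminescence = reduced reporter activity.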
Nuclear receptor ROR-gamma (Homo sapiens), sequence (P51449 whole entry, looked up): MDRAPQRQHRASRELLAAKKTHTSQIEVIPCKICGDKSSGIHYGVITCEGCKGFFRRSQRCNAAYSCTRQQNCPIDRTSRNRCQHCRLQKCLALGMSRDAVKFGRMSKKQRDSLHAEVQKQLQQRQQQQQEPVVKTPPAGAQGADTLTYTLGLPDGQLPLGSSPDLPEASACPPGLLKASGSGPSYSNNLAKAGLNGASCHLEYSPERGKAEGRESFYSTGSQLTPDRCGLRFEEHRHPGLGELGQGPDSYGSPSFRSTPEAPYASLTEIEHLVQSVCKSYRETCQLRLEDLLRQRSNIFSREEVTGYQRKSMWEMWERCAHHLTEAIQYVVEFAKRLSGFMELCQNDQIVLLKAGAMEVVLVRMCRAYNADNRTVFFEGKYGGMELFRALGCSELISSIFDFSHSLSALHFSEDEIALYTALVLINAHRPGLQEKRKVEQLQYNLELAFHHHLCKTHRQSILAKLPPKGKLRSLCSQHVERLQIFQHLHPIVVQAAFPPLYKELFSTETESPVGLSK

The structures appear in SMILES notation. Results filed as inconclusive are left out. Calls of active or inactive are those of the source. Unless noted, calls follow the shape of the full dose curve.

Peroxisome proliferator-activated receptor alpha (Homo sapiens), sequence (Q07869 whole entry, looked up): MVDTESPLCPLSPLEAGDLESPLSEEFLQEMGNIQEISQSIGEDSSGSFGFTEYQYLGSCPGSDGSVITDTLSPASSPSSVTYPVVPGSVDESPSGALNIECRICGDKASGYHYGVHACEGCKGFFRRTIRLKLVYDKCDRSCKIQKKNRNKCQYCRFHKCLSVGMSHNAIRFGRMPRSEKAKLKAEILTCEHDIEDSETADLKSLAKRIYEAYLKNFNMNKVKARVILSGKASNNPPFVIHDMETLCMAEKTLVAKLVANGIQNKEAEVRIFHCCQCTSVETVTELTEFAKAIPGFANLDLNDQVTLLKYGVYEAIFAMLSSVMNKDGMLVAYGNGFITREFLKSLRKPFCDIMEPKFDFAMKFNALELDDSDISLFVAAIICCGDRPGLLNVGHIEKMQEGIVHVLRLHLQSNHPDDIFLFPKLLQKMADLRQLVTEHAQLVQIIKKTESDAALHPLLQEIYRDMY
Voltage-gated inwardly rectifying potassium channel KCNH2 (Homo sapiens), sequence (Q12809 whole entry, looked up): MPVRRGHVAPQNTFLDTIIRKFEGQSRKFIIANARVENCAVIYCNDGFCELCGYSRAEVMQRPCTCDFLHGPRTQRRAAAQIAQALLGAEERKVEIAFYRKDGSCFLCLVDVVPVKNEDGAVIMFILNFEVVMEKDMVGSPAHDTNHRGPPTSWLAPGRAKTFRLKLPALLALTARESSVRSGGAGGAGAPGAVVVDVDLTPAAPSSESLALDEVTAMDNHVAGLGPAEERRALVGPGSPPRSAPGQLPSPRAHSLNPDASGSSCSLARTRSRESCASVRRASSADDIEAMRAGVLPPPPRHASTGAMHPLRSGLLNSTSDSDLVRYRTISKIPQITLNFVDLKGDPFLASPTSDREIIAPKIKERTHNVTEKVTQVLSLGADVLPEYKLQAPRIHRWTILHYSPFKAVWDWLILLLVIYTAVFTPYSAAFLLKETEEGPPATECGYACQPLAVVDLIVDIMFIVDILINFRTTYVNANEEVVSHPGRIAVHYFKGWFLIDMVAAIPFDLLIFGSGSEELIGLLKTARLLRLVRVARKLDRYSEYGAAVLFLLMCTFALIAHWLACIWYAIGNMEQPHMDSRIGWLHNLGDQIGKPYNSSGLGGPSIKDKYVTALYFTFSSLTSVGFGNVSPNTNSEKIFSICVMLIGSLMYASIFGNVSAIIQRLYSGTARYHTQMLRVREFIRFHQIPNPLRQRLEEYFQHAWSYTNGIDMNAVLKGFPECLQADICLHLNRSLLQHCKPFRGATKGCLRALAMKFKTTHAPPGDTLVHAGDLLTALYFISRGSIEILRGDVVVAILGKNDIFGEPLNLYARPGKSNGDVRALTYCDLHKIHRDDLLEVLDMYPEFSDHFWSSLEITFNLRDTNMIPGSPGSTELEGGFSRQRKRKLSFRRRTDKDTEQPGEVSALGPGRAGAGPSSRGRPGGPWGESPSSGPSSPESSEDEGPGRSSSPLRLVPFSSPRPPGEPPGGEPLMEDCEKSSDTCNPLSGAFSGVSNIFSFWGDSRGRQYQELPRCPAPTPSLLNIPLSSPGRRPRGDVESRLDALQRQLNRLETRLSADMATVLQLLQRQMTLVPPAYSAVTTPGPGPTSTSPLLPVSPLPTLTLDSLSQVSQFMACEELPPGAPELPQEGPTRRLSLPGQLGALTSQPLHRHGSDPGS
Tumor necrosis factor (Homo sapiens), sequence (P01375 whole entry, looked up): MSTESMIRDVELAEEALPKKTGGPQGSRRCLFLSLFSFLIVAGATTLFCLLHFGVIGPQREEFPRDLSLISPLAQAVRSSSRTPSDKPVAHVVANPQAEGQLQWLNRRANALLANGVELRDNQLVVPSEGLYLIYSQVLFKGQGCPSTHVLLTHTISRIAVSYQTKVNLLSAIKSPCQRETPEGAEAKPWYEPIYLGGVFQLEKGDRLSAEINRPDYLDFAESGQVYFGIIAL

Consider `FC(F)(F)c1ccccc1Cl`, for which the max response was -12.9% in assay [1]; -4.91% in assay [4]; -5% (inactive) in assay [5]; -1.82% (inactive) in [13]; -5.26% (inactive) in assay [16]. The compound was classed as inactive in [2], in assay [3] and in assay [14]. The Potency result in assay [6], in assay [9], in [10], in assay [11] and in [15] was “inactive” in each case. Also, the activation in assay [7] was 1.57% (inactive); in [8], -0.494% (inactive); in assay [12] it was -0.14% (inactive).
In the case of `CC(=O)c1nccs1`, the max response in [1] was 4.76%; in assay [4], -5.53%; in assay [13], -1.62% (inactive); in [16] it was 25.7% (inactive). The outcome in assay [2], in assay [3] and in [14] was inactive. The activity change % (negative = inhibition) in assay [17] was 1.64% (inactive). Further, the Potency result in assay [18], in assay [6], in assay [9], in [10], in assay [11] and in assay [19] was “inactive” throughout. Further, the Potency result in [20] and in assay [15] was “inactive” each time. In addition, the activation in assay [7] is -4.02% (inactive).
For the compound `CC(=O)c1ccccn1`, the max response in assay [1] was -4.17%; in assay [4] it was -3.87%; in assay [13], 0.325% (inactive); in [16] it was 5.72% (inactive). Further, the call in [2], in assay [3] and in assay [14] was inactive. In addition, the activity change % (negative = inhibition) in [17] is -7.89% (inactive). Further, the Potency entry in assay [18], in assay [9], in assay [10], in assay [11], in [19] and in assay [20] was “inactive” each time. The Potency result in [15] is “inactive”. Further, the values for the activation in assay [7], in [8] and in assay [12] were -1.74% (inactive), -1.25% (inactive) and -0.723% (inactive), respectively.
Take `O=C1CCCCC1`: the max response in assay [1] is -9.55%; in [4], -8.36%; in assay [5] it was -0.633% (inactive); in assay [13] it was -2.26% (inactive); in assay [16] it was 5.45% (inactive). Further, the compound was classed as inactive in assay [2], in [3] and in assay [14]. Also, the Potency entry in assay [18], in [6], in assay [9], in [11], in assay [19] and in assay [20] was “inactive” in each case. Moreover, the activation was -1.28% (inactive) in assay [8] and -0.681% (inactive) in assay [12].
For `C=CCCCCCCC=C`, the max response was -11.6% in assay [1]; -1.72% in assay [4]; -6.51% (inactive) in [5]; 4.13% (inactive) in [13]; 5.83% (inactive) in assay [16]. The compound was classed as inactive in [2], in assay [3] and in assay [14]. Further, the Potency entry in assay [18], in assay [9], in assay [10], in [11], in assay [20] and in [15] was “inactive” throughout. Also, the activation is 0.568% (inactive) in [7], -0.256% (inactive) in assay [8] and 0.475% (inactive) in [12].
For the compound `CCCCC(=O)N(C)C`, the max response is -11.8% in assay [1]; -2.95% in assay [4]; 11.5% (inactive) in [5]; -3.71% (inactive) in assay [13]; -1.17% (inactive) in assay [16]. Moreover, the result in assay [2], in assay [3] and in [14] was inactive. Also, the Potency result in assay [18], in [9], in assay [10], in [11] and in assay [20] was “inactive” throughout. Also, the activation is -1.85% (inactive) in assay [7], -0.0165% (inactive) in assay [8] and 1.62% (inactive) in assay [12].
`Cc1ccc(S(=O)(=O)NC2CCCCC2)cc1`: the max response in [1] is -12.2%; in [4], -7.45%; in [13], -1.4% (inactive); in [16], 1.13% (inactive). The compound was classed as inactive in assay [2], in assay [3] and in assay [14]. In addition, in assay [17], the activity change % (negative = inhibition) was -0.348% (inactive). For the same compound, the Potency entry in assay [18], in assay [9], in assay [10], in [11] and in assay [19] was “inactive” throughout. Further, the activation is -2.24% (inactive) in [7], -0.807% (inactive) in [8] and -0.456% (inactive) in [12].
